Assay results as given in PubChem BioAssay (EPA / NIEHS).
Several values for one entry are separate records, joined by “and”; a condition that tells them apart may be missing. Equal values may be shown once. Results filed as inconclusive are left out. Some compounds were tested as several samples or in several runs, with calls that do not always agree. Activity calls are given as the source filed them. How the source made its calls, unless noted: active means hit-call score of the fitted dose curve at least 0.9, where 1 is the maximum; inactive means score below 0.9.

Legend:
[1] = target: Glucocorticoid receptor (Homo sapiens) (UniProt P04150); assay: ATG_GR_TRANS: Attagene TRANS-FACTORIAL HepG2 Assay for human Glucocorticoid Receptor (GR) (AID 2282978; active means hit-call score of the fitted dose curve at least 0.9, where 1 is the maximum;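 further: activators score as hits since higher reporter transcript over DMSO is fitted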); conditions: HepG2 Attagene TRANS GR reporter, mRNA transcription
Procedure, shortened: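 Transiently transfected HepG2 cells express chimeric NR-GAL4 proteins acting on GAL4-UAS reporter units. Compounds are applied for 24 h. mRNA induction over DMSO is measured by capillary electrophoresis.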

[2] = target: Bile acid receptor (Homo sapiens) (UniProt Q96RI1); assay: ATG_FXR_TRANS: Attagene TRANS-FACTORIAL HepG2 Assay for Farnesoid X Receptor (FXR) (AID 2282979; active means hit-call score of the fitted dose curve at least 0.9, where 1 is the maximum;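 further: hits raise reporter mRNA above DMSO so AC50 marks FXR activation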); conditions: HepG2 Attagene TRANS FXR-GAL4 reporter transcription
Procedure, shortened: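 After 24 h chemical treatment of transfected HepG2 cells, GAL4-UAS reporter transcripts driven by an exogenous FXR-GAL4 fusion were measured by RT-PCR and capillary electrophoresis. Increases over DMSO were fitted.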

[3] = target: Oxysterols receptor LXR-beta (Homo sapiens) (UniProt P55055); assay: ATG_LXRb_TRANS: Attagene TRANS-FACTORIAL HepG2 Assay for human Liver X Receptor beta (LXRb) (AID 2282981; active means hit-call score of the fitted dose curve at least 0.9, where 1 is the maximum); conditions: HepG2 Attagene TRANS GAL4-LXRb reporter, mRNA
Procedure, shortened: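 After 24 h chemical treatment of transfected HepG2 cells carrying exogenous NR-Gal4 chimeras, reporter mRNA was quantified by fluorescent RT-PCR and capillary electrophoresis; activity taken as increase over DMSO controls.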

[4] = target: Hepatocyte nuclear factor 4-alpha (Homo sapiens) (UniProt P41235); assay: ATG_HNF4a_TRANS: Attagene TRANS-FACTORIAL HepG2 Assay for human Hepatocyte Nuclear Factor 4 alpha (HNF4a) (AID 2282982; active means hit-call score of the fitted dose curve at least 0.9, where 1 is the maximum); conditions: HepG2 HNF4a transactivation reporter, mRNA readout
Procedure, shortened: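 Activity of an exogenous HNF4a–Gal4 fusion scored as induced GAL4-UAS reporter transcripts after 24 h chemical exposure of transfected human HepG2 cells. Read-out via RT-PCR with 6-FAM labelling and capillary electrophoresis; rise over DMSO baseline.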

[5] = ATG_M_06_TRANS: Attagene TRANS-FACTORIAL HepG2 Assay for M06 Transcription Factor (Internal Marker) (AID 2282983; active means hit-call score of the fitted dose curve at least 0.9, where 1 is the maximum;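 further: reporter transcript level by RT-PCR then capillary electrophoresis fluorescence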); conditions: HepG2 Attagene TRANS M06 internal marker reporter
Procedure, shortened: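 Multi-reporter-transfected HepG2, 24 h treatment; reporter transcripts quantified via RT-PCR, primer-extension labelling and CE. DMSO-normalized gain-of-signal fit.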

[6] = ATG_M_32_TRANS: Attagene TRANS-FACTORIAL HepG2 Assay for M32 Transcription Factor (Internal Marker) (AID 2282984; active means hit-call score of the fitted dose curve at least 0.9, where 1 is the maximum;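 further: transcript level of a background control reporter unit measured by RT-PCR and capillary electrophoresis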); conditions: HepG2 Attagene TRANS M32 internal marker reporter
Procedure, shortened: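 Internal background reporter in transfected HepG2: after 24 h chemical exposure, RNA reverse-transcribed, reporter cDNA amplified, fluorescently labelled and HpaI-cut, then sized by capillary electrophoresis. Gain of signal fitted against DMSO control.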

[7] = target: Nuclear receptor subfamily 4 group A member 2 (Homo sapiens) (UniProt P43354); assay: ATG_NURR1_TRANS: Attagene TRANS-FACTORIAL HepG2 Assay for human Nuclear Receptor Related Protein 1 (NURR1) (AID 2282985; active means hit-call score of the fitted dose curve at least 0.9, where 1 is the maximum); conditions: HepG2 Attagene TRANS reporter, mRNA readout
Procedure, shortened: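 Reporter transcript induction, measured by RT-PCR with fluorescent labelling, HpaI digestion and capillary electrophoresis, after 24 hr dosing of human HepG2 cells transiently expressing an exogenous NR-Gal4 fusion with GAL4-UAS-driven reporters; DMSO as baseline.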

[8] = target: Transcriptional activator Myb (Homo sapiens) (UniProt P10242); assay: ATG_Myb_CIS: Attagene CIS-FACTORIAL HepG2 Assay for human Myeloblastosis (Myb) Proto-Oncogene Transcription Factor (AID 2282986); conditions: HepG2 Attagene CIS-FACTORIAL Myb reporter transcription; actives raise or lower the signal
Procedure, shortened: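 Using HepG2 liver cells bearing transiently transfected cis-promoter reporter constructs, the assay measures induction or loss of reporter mRNA after 24 hours of dosing. Detection used fluorescently labeled RT-PCR products separated by capillary electrophoresis.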

[9] = target: Nuclear respiratory factor 1 (Homo sapiens) (UniProt Q16656); assay: ATG_NRF1_CIS: Attagene CIS-FACTORIAL HepG2 Assay for human Nuclear Respiratory Factor 1 (NRF1) Orphan Gene (AID 2282987); conditions: HepG2 NRF1 cis-element reporter, Attagene multiplex; actives raise or lower the signal
Procedure, shortened: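 Reporter mRNA induction or loss in HepG2 cells after 24 h dosing; cis-regulated reporter constructs report endogenous transcription-factor activity. Quantified by RT-PCR/capillary electrophoresis fluorescence, DMSO-referenced.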

[10] = target: Myc proto-oncogene protein (Homo sapiens) (UniProt P01106); assay: ATG_Myc_CIS: Attagene CIS-FACTORIAL HepG2 Assay for human Myelocytomatosis (Myc) Proto-Oncogene Transcription Factor (AID 2282990); conditions: HepG2, Attagene cis-reporter transcription factor activity; actives raise or lower the signal
Procedure, shortened: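 After 24 h chemical treatment of HepG2 cells carrying multiplexed cis-regulated reporter constructs, reporter transcripts quantified by RT-PCR and capillary electrophoresis of fluorescent fragments. Gain or loss fitted against DMSO baseline.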

[11] = ATG_NF_kB_CIS: Attagene CIS-FACTORIAL HepG2 Assay for human Nuclear Factor Kappa B (NF-kB) (AID 2282991); conditions: HepG2 Attagene cis-factorial NF-kB reporter mRNA; actives raise or lower the signal
Procedure, shortened: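 DMSO served as negative control and baseline for bidirectional curve fitting. Transiently transfected HepG2 cells were dosed for 24 h, then reporter transcripts were measured by RT-PCR with capillary electrophoresis detection.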

[12] = ATG_NRF2_ARE_CIS: Attagene CIS-FACTORIAL HepG2 Assay for human Nuclear Factor Erythroid 2 Related Factor 2 (NFR2) response to Antioxidant Response Elements (ARE) (AID 2282992); conditions: HepG2 Attagene ARE/NRF2 reporter, transcription factor activity; actives raise or lower the signal;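 on AC50: reporter mRNA level measured by RT-PCR and capillary electrophoresis fluorescence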
Procedure, shortened: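 Endogenous transcription factor activity in human liver HepG2 cells is tracked via a cis-element-driven reporter within a multiplexed set. mRNA induction is read by RT-PCR and capillary electrophoresis after 24 h, with DMSO as baseline.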

[13] = ATG_Oct_MLP_CIS: Attagene CIS-FACTORIAL HepG2 Assay for human Octamer-Binding Transcription Factor (Oct) (AID 2282993); conditions: HepG2 Attagene cis-factorial Oct reporter, mRNA; actives raise or lower the signal
Procedure, shortened: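 Transient MRTU transfection of HepG2 → 24 h compound treatment → RNA isolation, reverse transcription, PCR → 6-FAM primer extension, HpaI digest → capillary electrophoresis. Activity fitted both directions against DMSO.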

[14] = target: Cellular tumor antigen p53 (Homo sapiens) (UniProt P04637); assay: ATG_p53_CIS: Attagene CIS-FACTORIAL HepG2 Assay for human p53 Transcription Factor (AID 2282994); conditions: HepG2 p53 cis-element reporter, Attagene mRNA; actives raise or lower the signal
Procedure, shortened: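 Steps: transfect HepG2 with multiplexed cis reporter constructs; dose chemicals 24 h; extract RNA, reverse-transcribe, PCR-amplify reporter sequences; FAM-label, HpaI-digest, resolve fragments by CE. Activity fitted both directions relative to DMSO.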

[15] = BSK_3C_TissueFactor: BioMAP Diversity Plus: 3C Assay for Tissue Factor Biomarker Activity (AID 2282997); conditions: BioMAP 3C HUVEC, tissue factor biomarker readout; actives raise or lower the signal
Procedure, shortened: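 In this endothelial system, HUVEC are treated for 24 h and Tissue Factor is assessed by ELISA, normalised to DMSO.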

[16] = BSK_3C_uPAR: BioMAP Diversity Plus: 3C Assay for Urokinase-type plasminogen activator receptor (uPAR) Biomarker Activity (AID 2282998); conditions: BioMAP 3C HUVEC, uPAR biomarker ELISA; actives raise or lower the signal
Procedure, shortened: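 ELISA readout of uPAR on human vascular endothelium (umbilical vein primary cells), taken 24 h after chemical dosing. Increases and decreases are both fitted relative to DMSO vehicle.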

[17] = BSK_3C_VCAM1: BioMAP Diversity Plus: 3C Assay for Vascular cell adhesion molecule 1 (VCAM1) Biomarker Activity (AID 2282999); conditions: BioMAP 3C HUVEC, VCAM1 ELISA, cytokine-stimulated; actives raise or lower the signal
Procedure, shortened: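 Activity fitted in both directions relative to DMSO, with ELISA measurement of the surface marker on primary HUVEC (3C) at 24 h post-treatment; parallel SRB staining (0.1% SRB, TCA-fixed, 560 nm) flagged overt cytotoxicity.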

[18] = BSK_4H_Eotaxin3: BioMAP Diversity Plus: 4H Assay for Eotaxin 3 Biomarker Activity (AID 2283000); conditions: primary human endothelial cells (HUVEC); actives raise or lower the signal
Procedure, shortened: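 ELISA quantitation of CCL26 (Eotaxin-3) protein from chemically dosed human vascular endothelial cells at 24 h; increases and decreases both scored relative to DMSO-treated baseline.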

[19] = target: Oxysterols receptor LXR-alpha (Homo sapiens) (UniProt Q13133); assay: ATG_LXRa_TRANS: Attagene TRANS-FACTORIAL HepG2 Assay for human Liver X Receptor alpha (LXRa) (AID 2282980; active means hit-call score of the fitted dose curve at least 0.9, where 1 is the maximum); conditions: HepG2 Attagene TRANS reporter, LXRa transactivation
Procedure, shortened: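 In this multiplexed TRANS system, compounds act on HepG2 cells carrying GAL4-UAS reporter units and a receptor-GAL4 fusion for 24 h. Induced reporter RNA is amplified, fluorescently labelled and sized by capillary electrophoresis, with DMSO as baseline.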

[20] = ATG_NFI_CIS: Attagene CIS-FACTORIAL HepG2 Assay for human Nuclear Factor I (NFI) (AID 2282989); conditions: HepG2 cis-regulatory reporter, NFI response element transcription; actives raise or lower the signal
Procedure, shortened: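 Transient MRTU transfection of HepG2 → 24 h chemical dosing → total RNA, oligo(dT) RT → PCR, 6-FAM primer extension, HpaI cut → capillary electrophoresis. Endpoint fitted bidirectionally relative to DMSO.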

Measured: AC50

Chain of Bile acid receptor (Homo sapiens) (Q96RI1 whole entry, looked up, the tested form may be a part): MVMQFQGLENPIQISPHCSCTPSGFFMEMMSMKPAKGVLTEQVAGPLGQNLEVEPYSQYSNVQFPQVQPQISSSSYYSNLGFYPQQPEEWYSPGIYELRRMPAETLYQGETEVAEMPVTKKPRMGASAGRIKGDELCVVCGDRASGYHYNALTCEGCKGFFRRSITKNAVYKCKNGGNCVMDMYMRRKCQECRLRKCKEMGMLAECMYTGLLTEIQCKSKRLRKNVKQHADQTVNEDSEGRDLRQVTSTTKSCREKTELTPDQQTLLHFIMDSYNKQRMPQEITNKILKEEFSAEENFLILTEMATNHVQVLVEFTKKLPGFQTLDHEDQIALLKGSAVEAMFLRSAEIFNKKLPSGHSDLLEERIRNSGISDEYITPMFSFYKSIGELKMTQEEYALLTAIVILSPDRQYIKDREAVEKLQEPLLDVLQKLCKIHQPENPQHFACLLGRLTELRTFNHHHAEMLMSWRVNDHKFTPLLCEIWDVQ
Chain of Hepatocyte nuclear factor 4-alpha (Homo sapiens) (P41235 whole entry, looked up, the tested form may be a part): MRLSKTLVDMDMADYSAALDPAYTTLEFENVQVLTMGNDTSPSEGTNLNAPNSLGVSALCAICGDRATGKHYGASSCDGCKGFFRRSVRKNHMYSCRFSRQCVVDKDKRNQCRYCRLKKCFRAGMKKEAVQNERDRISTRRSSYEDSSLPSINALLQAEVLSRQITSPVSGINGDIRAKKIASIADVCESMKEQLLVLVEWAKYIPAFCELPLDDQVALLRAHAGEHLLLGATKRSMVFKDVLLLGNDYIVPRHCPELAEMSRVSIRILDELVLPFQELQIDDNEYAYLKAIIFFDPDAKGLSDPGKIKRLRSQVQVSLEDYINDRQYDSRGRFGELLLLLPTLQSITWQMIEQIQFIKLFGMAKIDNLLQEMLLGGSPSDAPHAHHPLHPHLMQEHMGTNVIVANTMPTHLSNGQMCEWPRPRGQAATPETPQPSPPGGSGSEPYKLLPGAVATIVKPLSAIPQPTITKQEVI
Chain of Oxysterols receptor LXR-alpha (Homo sapiens) (Q13133 whole entry, looked up, the tested form may be a part): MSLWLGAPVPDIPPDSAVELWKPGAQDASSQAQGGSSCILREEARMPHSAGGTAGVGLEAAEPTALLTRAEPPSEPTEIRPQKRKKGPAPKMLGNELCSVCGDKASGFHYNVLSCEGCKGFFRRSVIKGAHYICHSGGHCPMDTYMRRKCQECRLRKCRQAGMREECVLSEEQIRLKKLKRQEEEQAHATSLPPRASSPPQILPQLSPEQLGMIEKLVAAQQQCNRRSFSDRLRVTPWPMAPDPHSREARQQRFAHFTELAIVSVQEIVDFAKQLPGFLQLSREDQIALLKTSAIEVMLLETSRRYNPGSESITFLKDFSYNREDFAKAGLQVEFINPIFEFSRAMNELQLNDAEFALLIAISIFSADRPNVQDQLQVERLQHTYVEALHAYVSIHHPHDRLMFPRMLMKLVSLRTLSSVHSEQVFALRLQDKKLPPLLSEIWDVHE
Chain of Nuclear receptor subfamily 4 group A member 2 (Homo sapiens) (P43354 whole entry, looked up, the tested form may be a part): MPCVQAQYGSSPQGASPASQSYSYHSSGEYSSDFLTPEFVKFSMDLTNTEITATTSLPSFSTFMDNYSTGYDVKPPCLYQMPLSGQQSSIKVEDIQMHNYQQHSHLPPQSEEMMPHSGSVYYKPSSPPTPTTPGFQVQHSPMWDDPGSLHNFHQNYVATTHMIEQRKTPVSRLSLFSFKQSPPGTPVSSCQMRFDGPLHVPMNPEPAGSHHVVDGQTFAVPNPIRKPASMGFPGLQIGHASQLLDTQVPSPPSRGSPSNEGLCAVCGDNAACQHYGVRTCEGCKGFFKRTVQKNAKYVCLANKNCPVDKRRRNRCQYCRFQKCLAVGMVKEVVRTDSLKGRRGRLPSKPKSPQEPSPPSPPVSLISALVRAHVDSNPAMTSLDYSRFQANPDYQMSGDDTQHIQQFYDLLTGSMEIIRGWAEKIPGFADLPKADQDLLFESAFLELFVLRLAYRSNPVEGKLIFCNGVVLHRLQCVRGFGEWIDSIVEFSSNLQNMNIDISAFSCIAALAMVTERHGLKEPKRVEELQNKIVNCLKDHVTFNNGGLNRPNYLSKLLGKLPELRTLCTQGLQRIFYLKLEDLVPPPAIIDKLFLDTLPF
Chain of Oxysterols receptor LXR-beta (Homo sapiens) (P55055 whole entry, looked up, the tested form may be a part): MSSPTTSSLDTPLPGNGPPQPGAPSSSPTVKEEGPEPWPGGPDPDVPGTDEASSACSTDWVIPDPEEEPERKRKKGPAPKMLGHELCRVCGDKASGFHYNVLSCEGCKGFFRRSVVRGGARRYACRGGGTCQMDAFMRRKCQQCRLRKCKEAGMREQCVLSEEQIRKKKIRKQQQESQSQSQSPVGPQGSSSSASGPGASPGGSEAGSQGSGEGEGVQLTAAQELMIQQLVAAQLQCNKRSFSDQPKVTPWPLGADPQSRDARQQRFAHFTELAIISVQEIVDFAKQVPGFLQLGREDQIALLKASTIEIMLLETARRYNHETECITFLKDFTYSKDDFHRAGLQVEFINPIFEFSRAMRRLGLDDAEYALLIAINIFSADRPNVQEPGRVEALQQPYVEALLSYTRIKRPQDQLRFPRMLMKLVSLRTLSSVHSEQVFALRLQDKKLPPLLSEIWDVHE
Chain of Nuclear respiratory factor 1 (Homo sapiens) (Q16656 whole entry, looked up): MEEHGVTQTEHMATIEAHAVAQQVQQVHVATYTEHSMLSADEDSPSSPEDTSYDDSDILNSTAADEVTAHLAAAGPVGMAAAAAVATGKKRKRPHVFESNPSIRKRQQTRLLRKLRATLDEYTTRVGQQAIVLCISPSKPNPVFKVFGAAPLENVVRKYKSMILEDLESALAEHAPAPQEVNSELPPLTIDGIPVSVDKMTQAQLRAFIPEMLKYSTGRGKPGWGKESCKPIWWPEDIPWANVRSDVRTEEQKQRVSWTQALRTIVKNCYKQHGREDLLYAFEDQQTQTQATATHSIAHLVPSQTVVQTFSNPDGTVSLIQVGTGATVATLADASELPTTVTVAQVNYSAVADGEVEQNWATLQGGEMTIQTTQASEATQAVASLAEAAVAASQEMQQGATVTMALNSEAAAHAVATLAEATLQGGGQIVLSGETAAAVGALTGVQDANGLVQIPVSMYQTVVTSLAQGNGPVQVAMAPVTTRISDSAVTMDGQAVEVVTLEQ
Chain of Myc proto-oncogene protein (Homo sapiens) (P01106 whole entry, looked up, the tested form may be a part): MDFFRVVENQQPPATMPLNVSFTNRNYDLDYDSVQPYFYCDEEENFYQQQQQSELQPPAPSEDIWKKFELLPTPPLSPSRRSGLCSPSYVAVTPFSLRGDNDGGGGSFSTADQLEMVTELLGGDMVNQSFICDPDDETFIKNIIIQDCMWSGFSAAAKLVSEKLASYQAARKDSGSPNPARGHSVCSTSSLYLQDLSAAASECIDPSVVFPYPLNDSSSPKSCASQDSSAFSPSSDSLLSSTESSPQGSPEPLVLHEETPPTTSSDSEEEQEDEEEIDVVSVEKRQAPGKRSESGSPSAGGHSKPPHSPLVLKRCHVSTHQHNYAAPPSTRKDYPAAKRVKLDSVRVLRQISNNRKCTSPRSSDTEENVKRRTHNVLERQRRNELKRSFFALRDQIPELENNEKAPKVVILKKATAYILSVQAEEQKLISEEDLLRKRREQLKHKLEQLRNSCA
Chain of Cellular tumor antigen p53 (Homo sapiens) (P04637 whole entry, looked up, the tested form may be a part): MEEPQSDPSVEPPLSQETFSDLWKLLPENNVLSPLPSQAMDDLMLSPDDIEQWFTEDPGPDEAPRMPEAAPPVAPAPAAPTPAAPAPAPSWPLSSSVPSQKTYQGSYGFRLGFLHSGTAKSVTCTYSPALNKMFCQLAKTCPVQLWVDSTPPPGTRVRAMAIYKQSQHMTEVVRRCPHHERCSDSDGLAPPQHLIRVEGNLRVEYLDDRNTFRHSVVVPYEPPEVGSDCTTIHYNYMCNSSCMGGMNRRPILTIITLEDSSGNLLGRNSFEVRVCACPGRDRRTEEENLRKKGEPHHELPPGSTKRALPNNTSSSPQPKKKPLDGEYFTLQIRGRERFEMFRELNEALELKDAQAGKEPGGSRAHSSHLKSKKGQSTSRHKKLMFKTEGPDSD
Chain of Transcriptional activator Myb (Homo sapiens) (P10242 whole entry, looked up): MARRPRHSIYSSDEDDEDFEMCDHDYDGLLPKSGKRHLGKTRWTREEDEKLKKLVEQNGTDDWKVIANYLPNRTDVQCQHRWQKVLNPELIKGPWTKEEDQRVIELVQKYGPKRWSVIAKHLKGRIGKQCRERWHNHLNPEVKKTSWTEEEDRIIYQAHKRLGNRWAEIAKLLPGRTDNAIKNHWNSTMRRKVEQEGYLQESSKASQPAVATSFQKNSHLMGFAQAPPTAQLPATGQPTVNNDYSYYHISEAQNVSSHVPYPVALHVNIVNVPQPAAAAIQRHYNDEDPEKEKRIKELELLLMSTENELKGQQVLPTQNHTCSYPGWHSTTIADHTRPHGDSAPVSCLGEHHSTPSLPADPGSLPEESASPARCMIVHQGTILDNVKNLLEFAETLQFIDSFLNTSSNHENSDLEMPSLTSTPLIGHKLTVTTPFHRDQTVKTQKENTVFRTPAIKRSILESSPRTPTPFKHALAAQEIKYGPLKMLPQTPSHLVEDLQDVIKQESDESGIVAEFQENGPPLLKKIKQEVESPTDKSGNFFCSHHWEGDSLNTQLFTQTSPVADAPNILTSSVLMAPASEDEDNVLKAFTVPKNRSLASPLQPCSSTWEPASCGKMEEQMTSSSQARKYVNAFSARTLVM

CC(C)Oc1cc(-n2nc(C(C)(C)C)oc2=O)c(Cl)cc1Cl
active: [12] 7.62 µM | [13] 10.6 µM | [16] 32 µM | [17] 25.4 µM | [18] 31.9 µM
not listed: [19] | [20]
inactive: all other assays above

CCOP(=S)(OCC)SCn1c(=O)oc2cc(Cl)ccc21
active: [12] 16 µM | [13] 14.1 µM
not listed: [4] | [11]
inactive: all other assays above

CCCC1COC(Cn2cncn2)(c2ccc(Cl)cc2Cl)O1 (stereo not drawn)
inactive: [1] | [19] | [3] | [4] | [5] | [6] | [7] | [8] | [9] | [20] | [10] | [11] | [12] | [13] | [14] | [15] | [16] | [17] | [18]
active: [12] 27.1 µM | [13] 8.1 µM

N#CC(CCc1ccc(Cl)cc1)(Cn1cncn1)c1ccccc1 (stereo not drawn)
active: [12] 10.3 µM
not listed: [5] | [7] | [19]
inactive: all other assays above

CO/C=C(/C(=O)OC)c1ccccc1Oc1cc(Oc2ccccc2C#N)ncn1
active: [7] 71.2 µM | [9] 65.6 µM | [13] 15.6 µM | [15] 21.1 µM and 24.6 µM | [16] 13.3 µM [middle of 4 runs] | [17] 21.1 µM | [18] 24.8 µM [middle of 4 runs]
inactive: [1] | [19] | [3] | [4] | [5] | [6] | [7] | [8] | [9] | [10] | [12] | [13] | [14] | [15] | [17]

Cc1cc(Cl)ccc1OCC(=O)O
not listed: [2] | [11] | [20]
inactive: all other assays above
